Hits are enriched below; roughly 3.5% of the tested compounds scored in any of these assays.
ERa coact inh: blocks coactivator binding to human estrogen receptor alpha; P03372; TR-FRET ER-alpha LBD / SRC-1 peptide, estradiol-bound; inhibition, % at 25.6 µM; 1.7% of 86,000 active; AID 629; in the data active = inhibition above about 50%;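 note: 0% = receptor plus peptide control and 100% = peptide only without receptor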
ERa coact pot: enhances coactivator binding to human estrogen receptor alpha; P03372; TR-FRET ERalpha-LBD/SRC-Cy5 coactivator binding, 2 h; 100 = basal binding, no effect; coactivator binding (% of control), % at 25.6 µM; 1.3% of 86,000 active; in the data active = activity above about 200%;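 note: binding measured in presence of low estradiol as agonist stimulus; 0% = peptide alone without receptor and 100% = receptor with peptide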
MMP-13 inhibitor: MMP13 (human) collagenase inhibition. P45452. MMP-13 fTHP FRET cleavage, Mca fluorescence. inhibition, % at 4 µM. 0.07% of 65,000 active;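 active = inhibition above the mean of compound-free control plate wells plus 3 SD, cut at about 14% in these data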;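 note: 0% = DMSO wells and 100% = wells with reference MMP-13 inhibitor after basal subtraction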
Smad3 inh: inhibitors of human Smad3 transcription factor binding; TR-FRET Smad3/Dy647-FoxH1 peptide binding, europium anti-His; inhibition, % at 25 µM; 0.29% of 88,000 active; AID 630;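 active = compounds that reduce the energy-transfer binding signal between the protein and its labelled peptide by more than half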;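 note: 0% = Smad3 plus labelled peptide maximal FRET and 100% = peptide-only background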
Target sequence (P84022 whole entry, looked up): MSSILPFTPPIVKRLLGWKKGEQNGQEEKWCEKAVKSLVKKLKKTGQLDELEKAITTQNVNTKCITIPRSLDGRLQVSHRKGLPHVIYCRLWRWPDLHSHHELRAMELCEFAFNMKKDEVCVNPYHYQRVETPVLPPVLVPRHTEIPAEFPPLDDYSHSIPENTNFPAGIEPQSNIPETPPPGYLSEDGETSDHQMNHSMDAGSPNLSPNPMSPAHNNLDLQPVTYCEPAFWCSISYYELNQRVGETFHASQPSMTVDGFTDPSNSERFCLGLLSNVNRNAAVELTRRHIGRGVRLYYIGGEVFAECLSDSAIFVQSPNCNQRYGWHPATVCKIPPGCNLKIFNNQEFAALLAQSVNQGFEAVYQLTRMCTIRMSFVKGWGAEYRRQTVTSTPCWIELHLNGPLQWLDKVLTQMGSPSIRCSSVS
ERb coact inh: ER-beta (human) coactivator binding inhibition. Q92731. TR-FRET ER-beta LBD / SRC1-Cy5 peptide binding; receptor agonist-loaded with 1 µM estradiol. inhibition, % at 25.6 µM. 1.3% of 86,000 active;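 active = compounds whose percent inhibition of the receptor-coactivator binding signal exceeds about 50% in the single-dose screen, limit read from the data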;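 note: 0% = receptor plus peptide wells without compound and 100% = peptide-only wells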
MT1-MMP txn act: activates MT1-MMP transcription; HT1080 MT1-MMP promoter luciferase reporter, luminescence, overnight; hits give high values; activation factor at 10 µM; 0.16% of 86,000 active; AID 750;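 active = activation factor of at least 2 for MT1-MMP transcription at 10 µM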
* hit, by the source's call; . = not tested or not shown; [ ] = another dose, or the depositor's remark.

SMILES	ERa coact inh	ERa coact pot	MMP-13 inhibitor	Smad3 inh	ERb coact inh	MT1-MMP txn act
Cc1cc(S(=O)(=O)Nc2ccccc2C(=O)O)ccc1Cl	2	123	-2	0	-8	1
COCCNC(=O)C(c1ccc(C)o1)N(C(=O)c1snc(C(N)=O)c1N)c1cc(C)cc(C)c1 (centres undefined)	4	96	-21	7	99*[fluorescence artefact?]	1.2
COc1ccc(C(=O)Nc2nc3c(s2)Cc2cc(OC)ccc2-3)cc1	95*[fluorescence artefact?]	7	.	11	55*	1.1
Cc1cc(NCCOCCO)n2ncc(-c3ccc(Cl)cc3)c2n1	-2	101	-70	9	-4	1.2
COc1ccc(NC(=O)Cn2nnc(-c3ccccc3NC(=O)c3ccco3)n2)cc1	28	149	4	-6	52*[fluorescence artefact?]	1.2
Cc1cc(N2CCC(C)CC2)nc2cccc(O)c12	-11	550*[fluorescence artefact?]	.	1	-3	.
Cc1nnc(Oc2ccccc2)c2ccccc12	6	140	0	11	-4	1.1
NC(=O)C1(S(=O)(=O)c2ccccc2)CCCCC1	6	96	5	-11	4	1.2
O=C(O)[C@@H]1[C@H](C(=O)Nc2cccc3cccnc23)[C@@H]2CC[C@H]1O2	.	.	.	98*	.	.
c1ccc(-c2noc(-c3cccc4ccccc34)n2)cc1	-6	117	-9	4	-3	2*
CCCCn1c(SCC(=O)Nc2nnc(CC)s2)nc2c1c(=O)n(C)c(=O)n2C	5	104	3	11	7	1
CCc1ccc2nc(SCC(=O)N3CC(=O)Nc4ccccc43)c(C#N)cc2c1	5	360*	.	22	-13	1.2
CC1CCc2nc(NC(=O)CCSc3ccccc3)sc2C1 (centres undefined)	0	94	.	-5	2	.
Cc1ccc(C(=O)c2coc3ccc(O)c(Cl)c23)cc1	6	55	.	-3	-1	1.7
Cc1ccc(S(=O)(=O)c2c(C)nn(C(C)(C)C)c2OC(=O)C(C)(C)C)cc1	-15	103	-1	-3	-11	1
Cc1csc(SCC(=O)c2c(N)n(CC(C)C)c(=O)n(C)c2=O)n1	-11	109	.	1	-2	1.1
CCOC(=O)c1c(NC(=O)c2cccs2)sc2c1CCC2	16	263*[fluorescence artefact?]	-4	-1	15	1.1
O=S(=O)(NC1CCCCC1NCc1ccco1)c1ccc(Cl)cc1 (centres undefined)	.	.	0	.	.	1
CCN(CC)/C(=N/S(=O)(=O)c1ccc(C)cc1)c1ccccc1	-5	102	.	2	2	1.2
CCOC(=O)c1[nH]c2ccc(Cl)cc2c1NC(=O)c1nonc1C	14	221*[fluorescence artefact?]	.	-17	10	1
Cc1nnc(SCC(=O)NCc2ccccc2)[nH]c1=O	-2	117	.	63*	-26	1.1
N#Cc1cn(-c2ccccc2)nc1-c1cc2ccccc2oc1=O	0	212*[fluorescence artefact?]	-109	-1	-10	1.3
CC(C)Oc1nc(-c2ccccc2O)nc2ccccc12	9	222*[fluorescence artefact?]	7	-11	9	1
COc1ccccc1OCC(=O)Nc1ccc(S(=O)(=O)NC(C)=O)cc1	-5	112	1	-13	-1	1.1
Cc1cccc(CN2CCN(CC(=O)NCc3cccs3)C2=O)c1	-6	91	.	4	-18	1
SMILES	ERa coact inh	ERa coact pot	MMP-13 inhibitor	Smad3 inh	ERb coact inh	MT1-MMP txn act
CCOc1ccc(-c2nn3c(-c4ccc(OC)cc4)nnc3s2)cc1	-82	677*[fluorescence artefact?]	-3	-21	-11	1.3
CC1CCCCC1NC(=O)COC(=O)c1ccccn1 (centres undefined)	-5	95	.	2	-2	1.1
COc1ccccc1NCCC(=O)OCC(=O)NCc1ccco1	77*[fluorescence artefact?]	30	-1	19	61*[fluorescence artefact?]	1
CSc1nc2ccccc2n1Cc1cccc(F)c1	2	93	-1	7	75*[fluorescence artefact?]	1.1
CCOC(=O)C1CCN(c2nc3ccccc3nc2C(C#N)C(=O)OCCOC)CC1 (centres undefined)	-12	100	11	6	1	1.1
Cc1ccc2[nH]c3c(NCc4ccco4)ncnc3c2c1	16	81	-62	-5	26	1.9
COc1ccc(-c2nc(C3CCCCC3)no2)cc1OC	.	.	6	.	.	.
Cc1cc(C)n2c(Nc3ccc4c(c3)OCCO4)c(-c3ccccc3)nc2n1	1	75	.	15	-7	1.2
N#CC1=C(N)SC(N)=C(C#N)C1c1ccoc1	22	51	-2	12	-2	1.2
CC(C)(C)c1cc(C(c2cccnc2)N2CCN(CCO)CC2)cc(C(C)(C)C)c1O (centres undefined)	15	62	1	2	15	.
Cc1ccc2nc(-c3cccc(N)c3)oc2c1	0	88	.	9	-1	.
Cc1nc(-n2ncc(C#N)c2N)c2c3c(sc2n1)CCC3	67*[fluorescence artefact?]	208*[fluorescence artefact?]	.	12	55*[fluorescence artefact?]	0.9
Cc1ccc2[nH]c(=O)c(C3C(C#N)=C(N)Oc4c3ccc3cccnc43)cc2c1 (centres undefined)	79*	49	.	2	61*	1.2
CCC(Sc1nc2ccccc2c2nc3ccccc3n12)C(=O)NCc1ccco1 (centres undefined)	77*[fluorescence artefact?]	247*[fluorescence artefact?]	.	-2	61*[fluorescence artefact?]	1
Nc1nonc1NC(=O)CSc1ncccc1C(=O)O	-2	101	0	14	64*	1.1
CCC(=O)N(Cc1cc2ccccc2[nH]c1=O)C(C)C	2	98	-7	13	5	1.1
c1ccc(-c2noc(-c3ccc4c(c3)OCO4)n2)nc1	62*[fluorescence artefact?]	45	0	7	57*	0
O=C(CSc1ncnc2sc3c(c12)CCCC3)N1CCC(c2noc3ccc(F)cc23)CC1	29	355*[fluorescence artefact?]	2	5	66*[fluorescence artefact?]	1.1
CC(C)Cn1c2c(c(O)c(C(=O)Nc3ccc(F)cc3)c1=O)CCCC2	-4	109	-8	-5	3	1
Cc1cc(C)n(-c2ccc(C(=O)Nc3nnc(C4CC4)s3)cc2)n1	.	.	-4	.	.	1
CCCCn1c(CN2C(=O)c3ccccc3C2=O)nc2ccccc2c1=O	58*[fluorescence artefact?]	179	0	-17	51*[fluorescence artefact?]	1.2
Cc1onc(-c2ccccc2Cl)c1C(=O)Nc1cnn(Cc2ccccc2)c1	-1	108	6	6	-6	1.1
CCOc1ccc(NC(=O)c2cc3cc4ccc(OC)cc4nc3o2)cc1	56*	194	.	32	45	1
CCN1C(=O)CC(N2CCC(Nc3ccc(OC)cc3)CC2)C1=O (centres undefined)	-6	96	-8	-4	0	1.1
CCOC(=O)C1=c2/c(=C/c3ccccc3OC)c(N)c(C#N)n2C(=O)C(c2ccccc2OC)S1 (centres undefined)	63*	129	.	2	52*	.
Cn1c(=O)n(C/C=C/c2ccccc2)c(=O)c2c1nc1n2CCCN1Cc1ccccc1	0	108	-1	4	3	1.2
